Source: PubChem BioAssay (NCI)
Compounds without any hit were thinned out: in the full panel of roughly 83,000, 20% have a hit.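 Cells were grown in 96-well plates and exposed to the test compound at a single concentration for 48 hours; results are reported as percent growth, with values below 10 considered active.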 Calls of active or inactive are those of the source.

Columns and labels:
Assay in all cases: NCI-60 one-dose screen, 48 h (100 = growth as untreated, 0 = no growth, -100 = all killed)
Settings in all cases: 10 µM unless noted
SR leukemia = tested on: SR leukemia
RPMI-8226 leukemia = tested on: RPMI-8226 leukemia
OVCAR-8 ovarian = tested on: OVCAR-8 ovarian
OVCAR-5 ovarian = tested on: OVCAR-5 ovarian
OVCAR-4 ovarian = tested on: OVCAR-4 ovarian
SK-OV-3 ovarian = tested on: SK-OV-3 ovarian
IGROV1 ovarian = tested on: IGROV1 ovarian
OVCAR-3 ovarian = tested on: OVCAR-3 ovarian
HS 578T breast = tested on: HS 578T breast
NCI/ADR-RES ovarian = tested on: NCI/ADR-RES ovarian

Measured: growth

CCCCCCCCCCC/C=C\C[C@H](O)C/C=C1/C(=O)C=C[C@@H]1C/C=C\CCCC(=O)OC
inactive: OVCAR-5 ovarian 21.9% | SK-OV-3 ovarian 26.8% | HS 578T breast 18%
active: SR leukemia 6.46% | RPMI-8226 leukemia -10.2% | OVCAR-8 ovarian 7.18% | OVCAR-4 ovarian -1.25% | IGROV1 ovarian -15.9% | OVCAR-3 ovarian -46.2% | NCI/ADR-RES ovarian 9.04%

Cc1ccc(S(=O)(=O)OCC(=O)Nc2ccc(C(=O)O)c(O)c2)cc1
inactive: SR leukemia 45.7% | RPMI-8226 leukemia 92% | OVCAR-8 ovarian 97.7% | OVCAR-5 ovarian 102% | OVCAR-4 ovarian 86.9% | SK-OV-3 ovarian 127% | OVCAR-3 ovarian 118% | HS 578T breast 118% | NCI/ADR-RES ovarian 88%
active: IGROV1 ovarian -17.7%

O=C(OCCCCOC(=O)n1cnc2ccccc21)n1cnc2ccccc21
inactive: SR leukemia 84.6% | RPMI-8226 leukemia 102% | OVCAR-8 ovarian 99.7% | OVCAR-5 ovarian 103% | OVCAR-4 ovarian 105% | SK-OV-3 ovarian 98.9% | IGROV1 ovarian 102% | OVCAR-3 ovarian 108% | HS 578T breast 90.2% | NCI/ADR-RES ovarian 105%

COc1cc2c(cc1OCCCCn1c(-c3cc(=O)c4ccccc4o3)nc3ccccc31)N=C[C@@H]1CCCN1C2=O
active: IGROV1 ovarian -16.3%
inactive: SR leukemia 39.8% | RPMI-8226 leukemia 67.7% | OVCAR-8 ovarian 106% | OVCAR-5 ovarian 111% | OVCAR-4 ovarian 108% | SK-OV-3 ovarian 109% | OVCAR-3 ovarian 111% | HS 578T breast 116% | NCI/ADR-RES ovarian 110%

COc1ccc(C2SCC(=O)N2NC(=O)c2ccc(NC(=O)c3ccccn3)cc2)cc1OC (stereo not given)
inactive: SR leukemia 90.9% | RPMI-8226 leukemia 96.3% | OVCAR-8 ovarian 98% | OVCAR-5 ovarian 100% | OVCAR-4 ovarian 100% | SK-OV-3 ovarian 102% | IGROV1 ovarian 101% | OVCAR-3 ovarian 101% | HS 578T breast 102% | NCI/ADR-RES ovarian 105%

COc1ccc(/C=C2\Oc3cc(OCCN4CCCC4)ccc3C2=O)c(OC)c1
inactive: SR leukemia 19.6% | RPMI-8226 leukemia 33.9% | OVCAR-8 ovarian 96.2% | OVCAR-5 ovarian 90.3% | OVCAR-4 ovarian 97.6% | SK-OV-3 ovarian 110% | IGROV1 ovarian 99.3% | OVCAR-3 ovarian 93.8% | HS 578T breast 98.5% | NCI/ADR-RES ovarian 91.9%

COc1cc(C(=O)CCCl)ccc1O
inactive: SR leukemia 96.9% | RPMI-8226 leukemia 92% | OVCAR-8 ovarian 102% | OVCAR-5 ovarian 92.7% | OVCAR-4 ovarian 98.8% | SK-OV-3 ovarian 111% | IGROV1 ovarian 104% | OVCAR-3 ovarian 102% | HS 578T breast 101% | NCI/ADR-RES ovarian 94.6%

O=C(CNC(=O)c1cccc2ccccc12)Nc1ccccc1Oc1ccccc1
active: OVCAR-3 ovarian -30.5%
inactive: SR leukemia 13.1% | RPMI-8226 leukemia 19.8% | OVCAR-8 ovarian 13.4% | OVCAR-5 ovarian 52.4% | OVCAR-4 ovarian 36% | SK-OV-3 ovarian 23.3% | IGROV1 ovarian 32.1% | HS 578T breast 29.9% | NCI/ADR-RES ovarian 10.3%

CN(C)c1ccc(C2CC(c3ccccc3)=NN2/C=C2\SC(=O)NC2=O)cc1 (stereo not given)
inactive: SR leukemia 50.8% | RPMI-8226 leukemia 87.7% | OVCAR-8 ovarian 100% | OVCAR-5 ovarian 94.2% | OVCAR-4 ovarian 82.6% | SK-OV-3 ovarian 115% | IGROV1 ovarian 94% | OVCAR-3 ovarian 101% | HS 578T breast 98.1% | NCI/ADR-RES ovarian 95.2%

COc1cc(OC)c(C(=O)/C=C/c2ccc(C#N)cc2)c(OC)c1
inactive: OVCAR-8 ovarian 11.7% | OVCAR-5 ovarian 41.8% | OVCAR-4 ovarian 32.8% | SK-OV-3 ovarian 17.2% | IGROV1 ovarian 14% | HS 578T breast 32% | NCI/ADR-RES ovarian 24.1%
active: SR leukemia 6.75% | RPMI-8226 leukemia 4.28% | OVCAR-3 ovarian 8.04%

O=S(=O)(NCCCNc1cc(-c2cn(-c3ccccc3)nc2-c2cccc(O)c2)ccn1)c1ccc(Br)cc1
inactive: OVCAR-8 ovarian 19.1% | OVCAR-5 ovarian 23.4% | OVCAR-4 ovarian 37.4% | SK-OV-3 ovarian 20.7% | IGROV1 ovarian 22.4% | OVCAR-3 ovarian 22% | NCI/ADR-RES ovarian 16.2%
active: SR leukemia -12.4% | RPMI-8226 leukemia 3.52% | HS 578T breast -3.87%

Cc1c(C2=NNC(c3ccc4c(c3)OCO4)C2)[n+]([O-])c2ccccc2[n+]1[O-] (stereo not given)
inactive: SR leukemia 92.2% | RPMI-8226 leukemia 98.9% | OVCAR-8 ovarian 109% | OVCAR-5 ovarian 91.9% | OVCAR-4 ovarian 76.3% | SK-OV-3 ovarian 97.1% | IGROV1 ovarian 84.4% | OVCAR-3 ovarian 93.4% | HS 578T breast 94.3% | NCI/ADR-RES ovarian 95.4%

COc1cc(NS(C)(=O)=O)ccc1Nc1c2ccc([N+](=O)[O-])cc2nc2c(C)cccc12
inactive: SR leukemia 15.6% | OVCAR-8 ovarian 13.7% | OVCAR-5 ovarian 36.8% | OVCAR-4 ovarian 49.1% | SK-OV-3 ovarian 11.2% | HS 578T breast 58.4% | NCI/ADR-RES ovarian 58.6%
active: RPMI-8226 leukemia -19.8% | IGROV1 ovarian -2.46% | OVCAR-3 ovarian -13%

COc1c(NC[C@H]2OC(O)[C@H](O)[C@@H](O)[C@@H]2O)c(=O)c1=O (stereo not given in full)
inactive: SR leukemia 119% | RPMI-8226 leukemia 101% | OVCAR-8 ovarian 101% | OVCAR-5 ovarian 103% | OVCAR-4 ovarian 84.4% | SK-OV-3 ovarian 106% | IGROV1 ovarian 120% | OVCAR-3 ovarian 113% | HS 578T breast 101% | NCI/ADR-RES ovarian 101%

C#CCC1(c2ccc(F)c(F)c2)NS(=O)(=O)c2ccccc21 (stereo not given)
inactive: SR leukemia 76% | RPMI-8226 leukemia 109% | OVCAR-8 ovarian 93.9% | OVCAR-5 ovarian 107% | OVCAR-4 ovarian 105% | SK-OV-3 ovarian 96.9% | IGROV1 ovarian 94.3% | OVCAR-3 ovarian 109% | HS 578T breast 101% | NCI/ADR-RES ovarian 103%

CNC(=O)Cc1nc(-c2cccc(NS(=O)(=O)c3c(F)cccc3F)c2F)c(-c2ccnc(Nc3ccccc3)n2)s1
inactive: SR leukemia 76.4% | RPMI-8226 leukemia 101% | OVCAR-8 ovarian 57.8% | OVCAR-5 ovarian 32.9% | OVCAR-4 ovarian 124% | SK-OV-3 ovarian 29.9% | IGROV1 ovarian 17.5% | OVCAR-3 ovarian 77.2% | HS 578T breast 64.5% | NCI/ADR-RES ovarian 104%

COc1ccc2c(c1)NC(=O)CN2c1nc(NC2CC2)nc2ccccc12
inactive: SR leukemia 31.5% | RPMI-8226 leukemia 32.7% | OVCAR-8 ovarian 18.3% | OVCAR-5 ovarian 44% | OVCAR-4 ovarian 40.3% | SK-OV-3 ovarian 23.9% | IGROV1 ovarian 24.5% | HS 578T breast 26.6%
active: OVCAR-3 ovarian -19.7% | NCI/ADR-RES ovarian 5.39%

CCOC(=O)CC/C(C)=N\Nc1ccc([N+](=O)[O-])cc1
inactive: SR leukemia 39% | RPMI-8226 leukemia 59.8% | OVCAR-8 ovarian 56.9% | OVCAR-5 ovarian 84.3% | OVCAR-4 ovarian 77.2% | SK-OV-3 ovarian 57.8% | IGROV1 ovarian 71% | OVCAR-3 ovarian 86.1% | HS 578T breast 88.6% | NCI/ADR-RES ovarian 80.3%

CCCCC(N)(C(=O)O)C1CCCC1 (stereo not given)
inactive: SR leukemia 96.4% | RPMI-8226 leukemia 111% | OVCAR-8 ovarian 97.2% | OVCAR-5 ovarian 97.8% | OVCAR-4 ovarian 103% | SK-OV-3 ovarian 117% | IGROV1 ovarian 110% | OVCAR-3 ovarian 116% | HS 578T breast 122% | NCI/ADR-RES ovarian 97.4%

CCn1c(=O)c2c(=O)c3c4c(oc3oc2c2ccccc21)C(=O)c1ccccc1C4=O
inactive: SR leukemia 80.8% | RPMI-8226 leukemia 33.5% | OVCAR-8 ovarian 10.2% | OVCAR-5 ovarian 118% | SK-OV-3 ovarian 102% | IGROV1 ovarian 68.3% | HS 578T breast 93.7% | NCI/ADR-RES ovarian 45.8%
active: OVCAR-4 ovarian -99.5% | OVCAR-3 ovarian -16.3%

COc1ccc(S(=O)(=O)Nc2cc(/C=C\c3cc(OC)c(OC)c(OC)c3)cc(OC)c2OC)cc1OC
inactive: SR leukemia 20% | RPMI-8226 leukemia 25.3% | OVCAR-8 ovarian 41% | OVCAR-5 ovarian 30.8% | OVCAR-4 ovarian 39.7% | SK-OV-3 ovarian 17.1% | IGROV1 ovarian 49.5% | NCI/ADR-RES ovarian 12.6%
active: OVCAR-3 ovarian -18.2% | HS 578T breast 8.3%

Cc1c(C(=O)NCc2ccccc2)[n+](=O)c2cc(F)ccc2n1[O-]
active: IGROV1 ovarian -26.7%
inactive: SR leukemia 70.6% | RPMI-8226 leukemia 64.1% | OVCAR-8 ovarian 116% | OVCAR-5 ovarian 103% | OVCAR-4 ovarian 98% | SK-OV-3 ovarian 109% | OVCAR-3 ovarian 93.2% | HS 578T breast 148% | NCI/ADR-RES ovarian 105%

Cc1ccc2nc(SCn3nnc4ccccc4c3=O)[nH]c2c1
inactive: SR leukemia 112% | RPMI-8226 leukemia 94.4% | OVCAR-8 ovarian 109% | OVCAR-5 ovarian 89.5% | OVCAR-4 ovarian 78.4% | SK-OV-3 ovarian 103% | IGROV1 ovarian 83.7% | OVCAR-3 ovarian 104% | HS 578T breast 107% | NCI/ADR-RES ovarian 88.8%

CC(=O)Nc1ccc2c(c1)/C(=C\C=C/c1ccc([N+](C)(C)C)cc1)c1ccccc1-2
inactive: SR leukemia 90% | RPMI-8226 leukemia 73.6% | OVCAR-8 ovarian 57.4% | OVCAR-5 ovarian 53.9% | OVCAR-4 ovarian 28.1% | SK-OV-3 ovarian 70.2% | IGROV1 ovarian 67.1% | OVCAR-3 ovarian 78% | HS 578T breast 25.3% | NCI/ADR-RES ovarian 101%

CCCCNc1nnc(-c2cc(-c3cc4ccccc4o3)nn2-c2ccccc2)o1
inactive: SR leukemia 76.5% | RPMI-8226 leukemia 77.9% | OVCAR-8 ovarian 88% | OVCAR-5 ovarian 105% | OVCAR-4 ovarian 86.7% | SK-OV-3 ovarian 99.4% | IGROV1 ovarian 63.9% | OVCAR-3 ovarian 66% | HS 578T breast 93.1% | NCI/ADR-RES ovarian 87.5%

CCOC(=O)C1=C(C)NC(=O)NC1c1ccc(OCC(=O)N/N=C/c2ccc(Cl)cc2)cc1 (stereo not given)
inactive: SR leukemia 68.7% | RPMI-8226 leukemia 90.1% | OVCAR-8 ovarian 95.2% | OVCAR-5 ovarian 87.9% | OVCAR-4 ovarian 95.1% | SK-OV-3 ovarian 88.9% | IGROV1 ovarian 94.9% | OVCAR-3 ovarian 99.8% | HS 578T breast 86.6% | NCI/ADR-RES ovarian 106%

CS(=O)(=O)N(c1cc(-c2ccc3ncnc(Nc4cccc(Cl)c4)c3c2)cnc1Cl)S(C)(=O)=O
inactive: SR leukemia 22.8% | OVCAR-8 ovarian 23.8% | OVCAR-5 ovarian 12.1% | OVCAR-4 ovarian 43.3% | OVCAR-3 ovarian 11.1% | NCI/ADR-RES ovarian 42.2%
active: RPMI-8226 leukemia -6.09% | SK-OV-3 ovarian -11.1% | IGROV1 ovarian -38.3% | HS 578T breast -3.12%
